Read-out in assay [1]: Tissue plasminogen activator (tPA), PLAT (gene 5327)
The experiment in a line: BSK_BE3C_tPA: BioMAP Diversity Plus: BE3C Assay for Tissue plasminogen activator (tPA) Biomarker Activity (AID 2283041).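 As to outcome: tPA level quantified by ELISA one day after compound addition.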 The conditions noted are these: primary human bronchial epithelial cells; actives raise or lower the signal. Summed up: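 Using human lung primary bronchial epithelial cells, tPA was measured by ELISA 24 h after dosing; data fitted relative to DMSO.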

Read-out in assay [2]: Interleukin-8 (IL8), CXCL8 (gene 3576)
The experiment in a line: BSK_CASM3C_IL8: BioMAP Diversity Plus: CASM3C Assay for Interleukin-8 (IL8) Biomarker Activity (AID 2283042).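 Also: IL-8 protein level quantified by ELISA.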 As to conditions: primary human coronary artery smooth muscle cells; actives raise or lower the signal.

Read-out in assay [3]: Human Leukocyte Antigen - DR isotype (HLADR), HLA-DRA (gene 3122)
The experiment in a line: BSK_CASM3C_HLADR: BioMAP Diversity Plus: CASM3C Assay for Human Leukocyte Antigen - DR isotype (HLADR) Biomarker Activity (AID 2283043).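 Also: cell-surface HLA-DR protein level quantified by ELISA.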 The conditions noted are these: primary human coronary artery smooth muscle cells; actives raise or lower the signal.

Read-out in assay [4]: Macrophage colony-stimulating factor (MCSF), CSF1 (gene 1435)
The experiment in a line: BSK_CASM3C_MCSF: BioMAP Diversity Plus: CASM3C Assay for Macrophage colony-stimulating factor (MCSF) Biomarker Activity (AID 2283044).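 Also: M-CSF protein amount quantified by ELISA after 24 h exposure.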 The conditions noted are these: primary human coronary artery smooth muscle cells; actives raise or lower the signal.

Read-out in assay [5]: Low-density lipoprotein receptor (LDLR), LDLR (gene 3949)
The experiment in a line: BSK_CASM3C_LDLR: BioMAP Diversity Plus: CASM3C Assay for Low-density lipoprotein receptor (LDLR) Biomarker Activity (AID 2283045).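 Also: LDLR protein level on the cell surface quantified by ELISA.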 As to conditions: primary human coronary artery smooth muscle cells; actives raise or lower the signal.

Read-out in assay [6]: Monocyte Chemoattractant Protein-1 (MCP1), CCL2 (gene 6347)
The experiment in a line: BSK_CASM3C_MCP1: BioMAP Diversity Plus: CASM3C Assay for Monocyte Chemoattractant Protein-1 (MCP1) Biomarker Activity (AID 2283046).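 Also: MCP-1 level quantified by ELISA 24 h after dosing.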 As to conditions: primary human coronary artery smooth muscle cells; actives raise or lower the signal.

Assay [7] is described as follows: BSK_CASM3C_Proliferation: Cell Proliferation Assessment in the BioMAP Diversity Plus: CASM3C Assay (AID 2283047).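 Also: sulforhodamine B total protein stain as relative cell number at 560 nm; sub-confluent cells exposed 48 h before staining; fitted both ways against DMSO so gain or loss of cell number.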 The conditions noted are these: primary human coronary artery smooth muscle cells.
Read-out in assay [8]: Monokine induced gamma interferon (MIG), CXCL9 (gene 4283)
The experiment in a line: BSK_CASM3C_MIG: BioMAP Diversity Plus: CASM3C Assay for Monokine induced gamma interferon (MIG) Biomarker Activity (AID 2283048).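 Also: MIG protein level measured by ELISA.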 The conditions noted are these: primary human coronary artery smooth muscle cells; actives raise or lower the signal.

Read-out in assay [9]: serum amyloid A (SAA), SAA1 (gene 6288)
The experiment in a line: BSK_CASM3C_SAA: BioMAP Diversity Plus: CASM3C Assay for serum amyloid A (SAA) Biomarker Activity (AID 2283049).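 Also: SAA protein level quantified by ELISA.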 As to conditions: primary human coronary artery smooth muscle cells; actives raise or lower the signal.

Assay [10] is described as follows: BSK_CASM3C_SRB: Viability Assessment in the BioMAP Diversity Plus: CASM3C Assay (AID 2283050).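 Also: total protein by SRB staining as cytotoxicity measure in parallel cultures; cells exposed to compound for 24 h.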 As to conditions: primary human coronary artery smooth muscle cells.
Read-out in assay [11]: Thrombomodulin, THBD (gene 7056)
The experiment in a line: BSK_CASM3C_Thrombomodulin: BioMAP Diversity Plus: CASM3C Assay for Thrombomodulin Biomarker Activity (AID 2283051).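 Also: thrombomodulin protein level measured by ELISA 24 h after dosing.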 The conditions noted are these: primary human coronary artery smooth muscle cells; actives raise or lower the signal.

Read-out in assay [12]: Tissue Factor, F3 (gene 2152)
The experiment in a line: BSK_CASM3C_TissueFactor: BioMAP Diversity Plus: CASM3C Assay for Tissue Factor Biomarker Activity (AID 2283052).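 Also: cell surface tissue factor protein level read by ELISA.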 As to conditions: primary human coronary artery smooth muscle cells; actives raise or lower the signal.

Read-out in assay [13]: Interferon-gamma inducible Protein 10 (IP10), CXCL10 (gene 3627)
The experiment in a line: BSK_hDFCGF_IP10: BioMAP Diversity Plus: hDFCGF Assay for Interferon-gamma inducible Protein 10 (IP10) Biomarker Activity (AID 2283053). As to conditions: primary human foreskin fibroblasts; actives raise or lower the signal. Summed up:
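Chemical-treated human skin fibroblasts (primary) were sampled at 24 h for IP-10 by ELISA. Both increases and decreases relative to DMSO were scored.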

Read-out in assay [14]: Urokinase-type plasminogen activator receptor (uPAR), PLAUR (gene 5329)
The experiment in a line: BSK_CASM3C_uPAR: BioMAP Diversity Plus: CASM3C Assay for Urokinase-type plasminogen activator receptor (uPAR) Biomarker Activity (AID 2283054).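 Also: cell-surface uPAR protein level quantified by ELISA.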 As to conditions: primary human coronary artery smooth muscle cells; actives raise or lower the signal.

Read-out in assay [15]: Vascular cell adhesion molecule 1 (VCAM1), VCAM1 (gene 7412)
The experiment in a line: BSK_CASM3C_VCAM1: BioMAP Diversity Plus: CASM3C Assay for Vascular cell adhesion molecule 1 (VCAM1) Biomarker Activity (AID 2283055).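 Also: VCAM-1 protein level quantified by ELISA on the cells.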 The conditions noted are these: primary human coronary artery smooth muscle cells; actives raise or lower the signal.

Read-out in assay [16]: Collagen III, COL3A1 (gene 1281)
The experiment in a line: BSK_hDFCGF_CollagenIII: BioMAP Diversity Plus: hDFCGF Assay for Collagen III Biomarker Activity (AID 2283056). The conditions noted are these: primary human foreskin fibroblasts; actives raise or lower the signal. The method in brief:
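ELISA read-out of collagen III from human skin fibroblast cultures sampled 24 h post-dosing. Values were derived by bidirectional fitting relative to the DMSO vehicle control.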

Read-out in assay [17]: Epidermal growth factor receptor (EGFR), EGFR (gene 1956)
The experiment in a line: BSK_hDFCGF_EGFR: BioMAP Diversity Plus: hDFCGF Assay for Epidermal growth factor receptor (EGFR) Biomarker Activity (AID 2283057). As to conditions: primary human foreskin fibroblasts; actives raise or lower the signal. The method in brief: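 Cell-based multiplexed assay in primary human foreskin fibroblasts. EGFR is read by ELISA 24 h after treatment and compared with DMSO controls.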

Read-out in assay [18]: Interleukin-8 (IL8), CXCL8 (gene 3576)
The experiment in a line: BSK_hDFCGF_IL8: BioMAP Diversity Plus: hDFCGF Assay for Interleukin-8 (IL8) Biomarker Activity (AID 2283058). As to conditions: primary human foreskin fibroblasts; actives raise or lower the signal. The method in brief:
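Cells used are human skin primary fibroblasts. Chemical is added, cultures run 24 h, then IL-8 is quantified by ELISA, and gain or loss versus DMSO control is fitted in both directions.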

The nature of assay [19]: BSK_hDFCGF_Proliferation: Cell Proliferation Assessment in the BioMAP Diversity Plus: hDFCGF Assay (AID 2283059).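 Also: curves fitted for both rise and fall of signal versus DMSO baseline.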 The conditions noted are these: primary human foreskin fibroblasts. Summed up: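 Steps: dose primary human dermal fibroblasts (foreskin); […] fix in 10% TCA; stain with 0.1% SRB; read 560 nm; fit gain or loss of signal against DMSO.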

These results are taken from PubChem BioAssay (EPA / NIEHS).

SMILES strings stand for the structures. Several values for one entry are separate records, joined by “and”; a condition that tells them apart may be missing. Identical values can stand only once. A structure can be active in one record and inactive in another. Activity calls are given as the source filed them. The calls were made as follows: active = hit-call score of the fitted dose curve at least 0.9, where 1 is the maximum; inactive = score below 0.9.

In general, AC50 refers to the concentration giving half of the maximal activity seen. Regarding `O=C1c2ccccc2C(=O)c2c(O)ccc(O)c21`, the outcome in assay [1], in assay [2], in assay [4], in [5], in assay [6] and in assay [8] was inactive. Besides, the outcome in [9], in assay [10], in assay [11], in assay [12], in assay [13] and in assay [16] was inactive. In addition, the outcome in [17] and in assay [18] was inactive. In addition, the AC50 in [3] is 4.94 µM (active); in assay [7], 15 µM (active); in assay [14], 4.99 µM (active); in assay [15] it was 5.44 µM (active); in assay [19] it was 3.14 µM (active).
In the case of `IC(I)I`, the outcome in assay [1], in assay [2], in assay [3], in [4], in assay [5] and in [6] was inactive. For the same compound, the result in [7], in assay [8], in assay [9], in [10], in assay [11] and in assay [12] was inactive. The result in [13], in assay [15], in assay [16], in assay [17], in assay [18] and in [19] was inactive. Also, the AC50 in assay [14] is 0.584 µM (active).
For the compound `CCCCN(CCCC)C(=O)N(CCCC)CCCC`, the AC50 was 6.94 µM (active) in assay [1]; 20 µM (active) in [2]; 12.5 µM (active) in [3]; 17.4 µM (active) in assay [4]; 20 µM (active) in [5]; 20 µM (active) in assay [6]. The AC50 in assay [7] is 10.4 µM (active); in assay [8] it was 20 µM (active); in assay [9] it was 10.8 µM (active); in assay [10], 13.9 µM (active); in assay [12], 11.7 µM (active); in assay [13], 11.1 µM (active). In addition, the AC50 is 20 µM (active) in assay [14], 12.8 µM (active) in assay [15], 7.43 µM (active) in assay [16] and 3.96 µM (active) in assay [19]. Moreover, the outcome in [11], in [17] and in assay [18] was inactive.
For the compound `CC=Cc1ccc(OCC)c(O)c1`, the outcome in assay [1], in assay [2], in assay [3], in assay [4], in [5] and in assay [6] was inactive. The outcome in assay [7], in [8], in assay [9], in assay [10], in [11] and in [12] was inactive. The result in assay [13], in [14], in [15], in [16], in [17] and in assay [18] was inactive. In addition, the result in [19] was inactive.
`CC(CN=Cc1ccccc1O)N=Cc1ccccc1O` (stereo not drawn): the AC50 is 8.3 µM (active) in assay [1], 20 µM (active) in assay [5] and 1.64 µM (active) in assay [7]. Moreover, the outcome in [1], in [2], in [3], in assay [4], in assay [5] and in assay [6] was inactive. In addition, the result in [7], in assay [8], in assay [9], in assay [10], in assay [11] and in [12] was inactive. In addition, the outcome in assay [13], in [14], in [15], in [16], in assay [17] and in assay [18] was inactive. Also, in [19], the outcome was inactive.
Consider `CCCCCCC(CO)CCCC` (stereo not drawn), for which the outcome in assay [1], in assay [2], in [3], in assay [4], in [5] and in assay [6] was inactive. Moreover, the result in assay [7], in [8], in [9], in [10], in assay [11] and in assay [12] was inactive. Moreover, the outcome in [14], in assay [15] and in assay [17] was inactive. For the same compound, the AC50 was 30.6 µM (active) and 32.5 µM (active) in assay [13]; 2.22 µM (active) in [15]; 29.6 µM (active) and 31.9 µM (active) in [16]; 37.9 µM (active) and 37.8 µM (active) in [18]; 35.1 µM (active) and 31.4 µM (active) in [19].
